The values that follow come from PubChem BioAssay (NCI).

The panel holds about 83,000 compounds, 20% with a hit somewhere; the sample as a whole holds those more often.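 Cells were grown in 96-well plates and exposed to the test compound at a single concentration for 48 hours; results are reported as percent growth, with values below 10 considered active.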 Activity calls are given as the source filed them.

The subject of the first assay is 786-0 renal. Put plainly: NCI-60 one-dose screen, 48 h (100 = growth as untreated, 0 = no growth, -100 = all killed). The following applies: 10 µM unless noted.
For the compound `CC(=O)O[C@H]1CC[C@]2(C)[C@H]3CC=C4[C@@H]5CC(C)(C)CC[C@]5(C(=O)OCC(COC(=O)C(Cl)Cl)(COC(=O)C(Cl)Cl)NC(=O)C(Cl)Cl)CC[C@@]4(C)[C@]3(C)CC[C@H]2C1(C)C`, the growth is 63.9% (inactive).

As to `Clc1ccc(Cl)c(N=Cc2ccc3c(c2)OCO3)c1`, the growth is 110% (inactive).

With `CCN(CC)c1ccc2c(cc1=O)[C@@H](NC(C)=O)CCc1cc(OC)c(OC)c(OC)c1-2`, the growth was 15.6% (inactive).

Consider `COc1ccc(CNc2c3ccccc3nc3ccc(OC)cc23)cc1`, for which the growth was 15% (inactive).

In the case of `NC(=O)c1ccc[n+](Cc2ccccc2)c1`, the growth was 109% (inactive).

For the compound `N/N=C(\C(=N\N)c1ccccc1)c1ccccc1`, the growth is 97.6% (inactive).

As for `CC1=C(O)C(=O)CC1`, the growth was 105% (inactive).

For the compound `CCN(CC)CCCC(C)Nc1ccnc2ccc(Oc3ccccc3)cc12` (stereo not drawn), the growth was 72.3% (inactive).

On to `COc1cc2ncnc(Nc3ccc(S(=O)(=O)Nc4nccs4)cc3)c2cc1OCCCN1CCOCC1`, for which the growth was 108% (inactive).

With `CC(=O)Cc1ccccn1`, the growth is 101% (inactive).

In the case of `CC1OC(n2c3ccccc3c3c4c(c5c6ccccc6[nH]c5c32)C(=O)N(CCN[C@H]2CCC[C@@H]2N)C4=O)CC(O)C1O` (stereo partly drawn), the growth was 50.2% (inactive).

For `O=C(C(=O)N1CCCC1)c1cn(CCCn2cc(C(=O)C(=O)N3CCCC3)c3cc(Br)ccc32)c2ccc(Br)cc12`, the growth is 71.4% (inactive).

`CCCCCCCOc1cccc(/C=C2\N=C3SCCCN3C2=O)c1`: the growth was 92.5% (inactive).

For `COc1ccc(NC(=O)c2sc3c(=O)[nH]c(C(F)(F)F)nc3c2C)cc1`, the growth was 103% (inactive).

In the case of `C=C[C@H]1CCC/C=C/[C@@H]2C[C@H](O)C[C@H]2[C@H](O)/C=C/C(=O)O1`, the growth was -53.5% (active).

On to `C=CC(=O)N1CN(C(=O)C=C)CN(C(=O)C=C)C1`, for which the growth is 95.7% (inactive).

On to `CC(C)CCSc1nc(Nc2ccccc2)c(C#N)c(-c2ccc(F)cc2)n1`, for which the growth was -9.8% (active).

In the case of `COC(=O)c1ccc2c(c1)nc(-c1cc3ccccc3[nH]c1=O)n2-c1cc(C(C)(C)C)[nH]n1`, the growth was 33.3% (inactive).

As for `O=C1NN(C(=O)c2ccccc2)C(c2ccc(Cl)c(Cl)c2)=C/C1=C\c1ccccc1[N+](=O)[O-]`, the growth was 31.1% [6.75 µM] (inactive).

On to `O=C(CCl)Nc1ccc2c(c1)C(=O)c1ccccc1C2=O`, for which the growth is -72.3% (active).

For `CCOC(=O)C1C(=O)C=C(c2cc(OC)c(OC)c(OC)c2)CC1c1sc(N(C)Cc2ccccc2)nc1Cl` (stereo not drawn), the growth was 85.9% (inactive).

As to `N/C(=N\OC(=O)c1ccccc1)C(C(=O)NOC(=O)c1ccccc1)C1CCCCC1` (stereo not drawn), the growth was 76% (inactive).

Turning to `C=C(C)[C@@H]1CC[C@]2(C(=O)O)CC[C@]3(C)[C@H](CC[C@@H]4[C@@]5(C)C[C@@H](CC#Cc6ccc(C(C)=O)s6)[C@H](O)C(C)(C)[C@@H]5CC[C@]43C)[C@@H]12`, the growth was 58.6% (inactive).

Take `CC(C)[C@@H]1C=C2CC[C@H]3[C@](C)(CN)CCC[C@]3(C)[C@H]2CC1`: the growth is 78% (inactive).

With `COc1ccc(-c2cc(-c3cn(-c4cccc(Cl)c4)nc3-c3ccc(OC)cc3)[nH]c(=S)n2)cc1`, the growth was 96.5% (inactive).

With `CCN1CCN(Cc2ccc(NC(=O)Nc3ccc(-n4ccc5c(NC(=O)c6ccccc6)nccc54)cc3)cc2C(F)(F)F)CC1`, the growth is -84.6% (active).

In the case of `Clc1ccc(C2=NN[C@H](c3cn(-c4ccccc4)nc3-c3ccccc3)C2)cc1`, the growth is 83.7% (inactive).

Take `CC(C)CC1NC(=O)C(CC(C)C)N(CO)C1=O` (stereo not drawn): the growth is 102% (inactive).

With `c1ccc(-c2ccc(-c3ccccc3)[nH]2)cc1`, the growth is 96.6% (inactive).

For `C=CCN(CC#N)CC=C`, the growth was 107% (inactive).

For `COc1ccc2c(c1)sc1nc(-c3ccccc3)c(-c3cccc4ccccc34)n12`, the growth was 51.7% (inactive).

For `CC(C)c1nc2ccccc2n1CC(=O)N/N=C/c1cccc(O)c1`, the growth is 95.6% (inactive).

Take `CCCCCCCC/C=C\CCCCCCCC(=O)OCCCCCC`: the growth was 105% (inactive).

In the case of `CCN(CC)c1ccc(/C=N/NC(=O)c2ccc(S(C)(=O)=O)cc2)c(O)c1`, the growth is 15.4% (inactive).

`CC(=O)CC(c1ccc([N+](=O)[O-])cc1)c1c(O)c2ccccc2oc1=O` (stereo not drawn): the growth is 95.4% (inactive).

On to `CC1CCCN(CCCCOc2ccc(-c3ccc(C#N)cc3)cc2)C1` (stereo not drawn), for which the growth is 90.1% (inactive).

`Cn1c(-c2ccccc2)cc(=O)n1-c1ccccc1`: the growth was 107% (inactive).

Turning to `O=C(NCCN1CCCC1)n1cc(-c2ccncc2)c(-c2cc(O)cc(Cl)c2)n1`, the growth was 79.2% (inactive).

Consider `C(=Nc1ccc(-c2ccc(N=Cc3ccccc3)cc2)cc1)c1ccccc1`, for which the growth was 104% (inactive).

For the next assay, the system named is COLO 205 colon. The description is as above. The following applies: 10 µM unless noted.
For `CC(=O)O[C@H]1CC[C@]2(C)[C@H]3CC=C4[C@@H]5CC(C)(C)CC[C@]5(C(=O)OCC(COC(=O)C(Cl)Cl)(COC(=O)C(Cl)Cl)NC(=O)C(Cl)Cl)CC[C@@]4(C)[C@]3(C)CC[C@H]2C1(C)C`, the growth was 47.8% (inactive).

As for `Clc1ccc(Cl)c(N=Cc2ccc3c(c2)OCO3)c1`, the growth was 109% (inactive).

As for `CCN(CC)c1ccc2c(cc1=O)[C@@H](NC(C)=O)CCc1cc(OC)c(OC)c(OC)c1-2`, the growth was -62.8% (active).

On to `COc1ccc(CNc2c3ccccc3nc3ccc(OC)cc23)cc1`, for which the growth is -51.4% (active).

With `NC(=O)c1ccc[n+](Cc2ccccc2)c1`, the growth is 112% (inactive).

Regarding `N/N=C(\C(=N\N)c1ccccc1)c1ccccc1`, the growth is 108% (inactive).

For the compound `CC1=C(O)C(=O)CC1`, the growth was 116% (inactive).

As to `CCN(CC)CCCC(C)Nc1ccnc2ccc(Oc3ccccc3)cc12` (stereo not drawn), the growth was 41.4% (inactive).

Regarding `COc1cc2ncnc(Nc3ccc(S(=O)(=O)Nc4nccs4)cc3)c2cc1OCCCN1CCOCC1`, the growth was 103% (inactive).

`CC(=O)Cc1ccccn1`: the growth was 133% (inactive).

Consider `CC1OC(n2c3ccccc3c3c4c(c5c6ccccc6[nH]c5c32)C(=O)N(CCN[C@H]2CCC[C@@H]2N)C4=O)CC(O)C1O` (stereo partly drawn), for which the growth was 11.5% (inactive).

In the case of `O=C(C(=O)N1CCCC1)c1cn(CCCn2cc(C(=O)C(=O)N3CCCC3)c3cc(Br)ccc32)c2ccc(Br)cc12`, the growth was 106% (inactive).

As to `CCCCCCCOc1cccc(/C=C2\N=C3SCCCN3C2=O)c1`, the growth is 92.9% (inactive).

Regarding `COc1ccc(NC(=O)c2sc3c(=O)[nH]c(C(F)(F)F)nc3c2C)cc1`, the growth was 114% (inactive).

For the compound `C=C[C@H]1CCC/C=C/[C@@H]2C[C@H](O)C[C@H]2[C@H](O)/C=C/C(=O)O1`, the growth is -83.1% (active).

On to `C=CC(=O)N1CN(C(=O)C=C)CN(C(=O)C=C)C1`, for which the growth was -44.4% (active).

In the case of `CC(C)CCSc1nc(Nc2ccccc2)c(C#N)c(-c2ccc(F)cc2)n1`, the growth was 18.6% (inactive).

Regarding `COC(=O)c1ccc2c(c1)nc(-c1cc3ccccc3[nH]c1=O)n2-c1cc(C(C)(C)C)[nH]n1`, the growth is 71.6% (inactive).

On to `O=C1NN(C(=O)c2ccccc2)C(c2ccc(Cl)c(Cl)c2)=C/C1=C\c1ccccc1[N+](=O)[O-]`, for which the growth is -79.4% [6.75 µM] (active).

As to `O=C(CCl)Nc1ccc2c(c1)C(=O)c1ccccc1C2=O`, the growth was -50.7% (active).

Turning to `CCOC(=O)C1C(=O)C=C(c2cc(OC)c(OC)c(OC)c2)CC1c1sc(N(C)Cc2ccccc2)nc1Cl` (stereo not drawn), the growth is 97.1% (inactive).

Take `N/C(=N\OC(=O)c1ccccc1)C(C(=O)NOC(=O)c1ccccc1)C1CCCCC1` (stereo not drawn): the growth was 77.3% (inactive).

On to `C=C(C)[C@@H]1CC[C@]2(C(=O)O)CC[C@]3(C)[C@H](CC[C@@H]4[C@@]5(C)C[C@@H](CC#Cc6ccc(C(C)=O)s6)[C@H](O)C(C)(C)[C@@H]5CC[C@]43C)[C@@H]12`, for which the growth was 59.5% (inactive).

As to `CC(C)[C@@H]1C=C2CC[C@H]3[C@](C)(CN)CCC[C@]3(C)[C@H]2CC1`, the growth was -89.7% (active).

As for `COc1ccc(-c2cc(-c3cn(-c4cccc(Cl)c4)nc3-c3ccc(OC)cc3)[nH]c(=S)n2)cc1`, the growth is 86.6% (inactive).

As for `CCN1CCN(Cc2ccc(NC(=O)Nc3ccc(-n4ccc5c(NC(=O)c6ccccc6)nccc54)cc3)cc2C(F)(F)F)CC1`, the growth was -87.5% (active).

Turning to `Clc1ccc(C2=NN[C@H](c3cn(-c4ccccc4)nc3-c3ccccc3)C2)cc1`, the growth was 70.1% (inactive).

As for `CC(C)CC1NC(=O)C(CC(C)C)N(CO)C1=O` (stereo not drawn), the growth was 111% (inactive).

For the compound `c1ccc(-c2ccc(-c3ccccc3)[nH]2)cc1`, the growth is 127% (inactive).

For the compound `C=CCN(CC#N)CC=C`, the growth was 113% (inactive).

Turning to `COc1ccc2c(c1)sc1nc(-c3ccccc3)c(-c3cccc4ccccc34)n12`, the growth was 6.28% (active).

Consider `CC(C)c1nc2ccccc2n1CC(=O)N/N=C/c1cccc(O)c1`, for which the growth is 108% (inactive).

For the compound `CCCCCCCC/C=C\CCCCCCCC(=O)OCCCCCC`, the growth was 124% (inactive).

`CCN(CC)c1ccc(/C=N/NC(=O)c2ccc(S(C)(=O)=O)cc2)c(O)c1`: the growth is 8.62% (active).

Turning to `CC(=O)CC(c1ccc([N+](=O)[O-])cc1)c1c(O)c2ccccc2oc1=O` (stereo not drawn), the growth was 112% (inactive).

With `CC1CCCN(CCCCOc2ccc(-c3ccc(C#N)cc3)cc2)C1` (stereo not drawn), the growth was 75.1% (inactive).

In the case of `Cn1c(-c2ccccc2)cc(=O)n1-c1ccccc1`, the growth was 121% (inactive).

Regarding `O=C(NCCN1CCCC1)n1cc(-c2ccncc2)c(-c2cc(O)cc(Cl)c2)n1`, the growth was 76.4% (inactive).

With `C(=Nc1ccc(-c2ccc(N=Cc3ccccc3)cc2)cc1)c1ccccc1`, the growth is 117% (inactive).
